# ADAM17 inh: inhibits human ADAM17; hit rate 0.83% among 370,000; recombinant ADAM17, EDANS/DABCYL FRET peptide cleavage; inhibition, % at 6.95 µM;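 active = inhibition above the mean of compounds lying between control limits plus 3 SD, set per campaign, cut at about 8.5% in these data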;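 also: 0% = DMSO-only wells as the low control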
# Target sequence (P78536 215-824 limits assumed): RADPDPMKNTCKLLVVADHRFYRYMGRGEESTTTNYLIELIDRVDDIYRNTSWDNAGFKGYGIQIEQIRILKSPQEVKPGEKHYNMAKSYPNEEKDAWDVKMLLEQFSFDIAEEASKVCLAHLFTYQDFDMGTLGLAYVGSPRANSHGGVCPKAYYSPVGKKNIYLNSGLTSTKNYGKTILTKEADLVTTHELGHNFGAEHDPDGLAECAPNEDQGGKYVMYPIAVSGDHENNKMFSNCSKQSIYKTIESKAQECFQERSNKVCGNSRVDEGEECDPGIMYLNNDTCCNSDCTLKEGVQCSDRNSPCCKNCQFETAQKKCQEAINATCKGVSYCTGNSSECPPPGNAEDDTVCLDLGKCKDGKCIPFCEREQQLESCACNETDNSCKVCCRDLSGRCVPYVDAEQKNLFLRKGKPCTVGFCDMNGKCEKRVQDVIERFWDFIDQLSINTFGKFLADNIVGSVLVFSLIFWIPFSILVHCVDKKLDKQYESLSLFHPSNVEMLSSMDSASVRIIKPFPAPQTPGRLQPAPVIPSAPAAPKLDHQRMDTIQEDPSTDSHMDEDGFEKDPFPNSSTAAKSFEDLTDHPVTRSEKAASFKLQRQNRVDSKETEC
# PLCb3 inh: inhibitors of human phospholipase C beta3 | inhibition, % at 12.2 µM | Purified PLC-beta3, fluorogenic substrate, fluorescence | hit rate 0.18% among 370,000 | Q01970 | AID 720704;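 also: 0% = median of compound wells on plate and 100% = full blocker control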
# PLC-gamma1 inh: blocks human PLC-gamma1 enzyme activity. hit rate 0.84% among 370,000. P19174. inhibition, % at 12.2 µM. AID 720700. purified PLC-gamma1, fluorogenic substrate, fluorescence; in the data active = inhibition above about 9.5%
# ADAM10 inh: ADAM10 inhibition, QFRET primary screen. recombinant ADAM10, EDANS/DABCYL FRET peptide cleavage, 3 h. inhibition, % at 7 µM. hit rate 0.62% among 370,000. AID 720582;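 active = inhibition above a per-campaign cutoff equal to the mean of compounds falling between control-based bounds plus 3 SD, cut at about 20% in these data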;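 also: 0% = DMSO wells while the 100% control is not disclosed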
# proKLK7 act: activators of human kallikrein-7 zymogen; P49862; purified proKLK7, EDANS-DABCYL substrate fluorescence; 100% is mature enzyme control, 0% vehicle; activation, % at 7 µM; hit rate 0.9% among 370,000; AID 652039;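 active = activation above the mean of all tested compounds plus 3 SD, computed per campaign excluding outliers beyond control limits, cut at about 13% in these data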
# PLCg1 ctr: PLC-gamma1 inhibition, counter-screen for PLC-beta3 hits; shares compounds with PLC-gamma1 inh; purified PLC-gamma1, fluorogenic substrate, fluorescence; inhibition, % at 12.3 µM; hit rate 3.1% among 3,300; in the data active = inhibition above about 9.5%
# PLCbeta3 conf: human PLC-beta3 inhibition, confirmation | inhibition, % at 12.3 µM | purified PLC-beta3, fluorogenic substrate fluorescence | hit rate 1% among 3,300 | shares compounds with PLC-gamma1 inh
# Numbers without * were called inactive; i = inactive; x = no result shown. Compounds with a hit are over-represented: about 2.9% of the library has one in this group of screens. Rule as the data show it, unless noted: active = inhibition above about 11%; inactive = the rest.
SMILES,ADAM17 inh,PLCb3 inh,PLC-gamma1 inh,ADAM10 inh,proKLK7 act,PLCg1 ctr,PLCbeta3 conf
O=C(NCC(c1ccccc1)c1ccccc1)[C@H](Cc1ccccc1)NC1(C(=O)NC2CCCCC2)CCOCC1,5,3,14*,7,x,2,5
CN(C)CCNc1ncnc2c1ncn2[C@H]1CN(Cc2ccc(-c3ccccc3)cc2)C[C@@H](CO)O1,-4,-2,3,-12,0,x,x
Cc1ccc(CCNC(=O)CS(=O)Cc2nc(-c3ccccc3Cl)oc2C)cc1 (stereo not given),3,-3,9.7*,18,0,-6,-4
O=C(Nc1nc2ncccn2c1-c1ccc(F)c(F)c1)c1ccc(F)cc1,-81,-273,-218,-260,10,x,x
O=C(CCc1ccccc1)Oc1ccccc1[N+](=O)[O-],2,9,13*,1,0,-8,0
OC(COc1ccccc1)CN(Cc1ccccc1)CC(O)COc1ccccc1 (stereo not given),5,4,4,14,0,x,x
CCOc1ccc(C(=O)N/N=C/c2cccc3cccnc23)cc1,3,-1,0,3,0,x,x
O=C(c1cc(COc2ccc(-n3cncn3)cc2)on1)N1CCCC1,3,-2,14*,-4,0,1,2
O=[N+]([O-])c1cccc2ccc(/C=C/c3cccc(Br)c3)nc12,7,11*,9,8,0,0,1
CCN(CC(=O)NC1CCS(=O)(=O)C1)C(=O)C(c1ccccc1)c1ccccc1 (stereo not given),-7,1,12*,1,0,-2,0
O=S1(=O)c2ccc(Br)cc2OC[C@@H](Cc2ccccc2)N1Cc1cn(Cc2ccc(Cl)cc2)nn1,-2,1,0,-4,0,x,x
COc1cc(NS(=O)(=O)c2ccc(NC(=O)NC3CCCCC3)cc2)nc(OC)n1,6,3,10*,1,0,-5,0
CSCCC(NS(=O)(=O)c1ccc(Cl)cc1)C(=O)OCC(=O)c1ccc(F)cc1 (stereo not given),5,12*,5,13,0,-2,-1
COc1cc(C(=O)Nc2cccc(-c3nc4ccccc4o3)c2C)cc(OC)c1OC,9,4,14*,0,0,-6,0
O=C(NCc1ccccc1)c1cc(C2COCCN2C(=O)c2ccc(Cl)cc2)on1 (stereo not given),1,4,2,0,0,x,x
Cc1ccc(NC(=O)Cn2sc3nc(C)cc(C)c3c2=O)c(Cl)c1,4,-1,13*,-5,0,-6,-2
CCN(CC)S(=O)(=O)c1ccc(/C=C/C(=O)Nc2ccccc2N2CCOCC2)cc1,6,-2,9.6*,12,1,4,-7
COC(=O)c1cccc(Cn2ccc3ccc(-c4ccc5ccn(Cc6cccc(C(=O)OC)c6)c5c4)cc32)c1,-2,-69,-46,1,-2,x,x
Nc1ccc(C(=O)N/N=C\C=C\c2cccc([N+](=O)[O-])c2)cc1,6,16*,15*,17,0,-17,2
CC(C)CNc1cccc2c1S(=O)(=O)N(Cc1cn(Cc3ccc(F)cc3)nn1)Cc1ccccc1O2,0,-18,-12,-18,-10,x,x
CCOc1cc(/C=N\NC(=O)Cn2nnc3ccccc32)ccc1O,0,4,10*,-10,-3,4,5
COc1ccc(CNC(=O)C2(C)Cc3c(-c4cccc(C(N)=O)c4)ccnc3O2)cc1OC (stereo not given),-2,3,10*,0,0,-4,-2
N=c1c2c(-c3ccccc3)c(-c3ccccc3)n(Cc3ccccc3)c2ncn1C1CCOCC1,-6,-6,2,-5,0,x,x
COCCCNC(=O)CC1C[C@H](C(=O)N(C(C)C)C(C)C)[C@@]2(C)c3[nH]c4ccccc4c3CCN2C1=O (stereo not given in full),5,3,1,4,1,x,x
COC(=O)c1cc(OC)c(OC)cc1N=CC1=C(O)CC(C)(C)CC1=O,-5,-8,-12,-6,-1,x,x
SMILES,ADAM17 inh,PLCb3 inh,PLC-gamma1 inh,ADAM10 inh,proKLK7 act,PLCg1 ctr,PLCbeta3 conf
N#Cc1c(CSCC(=O)O)cc(=O)n2c1[nH]c1ccccc12,-19,-64,-43,-57,1,x,x
CC(=O)c1cc2c(cc1NS(=O)(=O)c1ccccc1C)OCO2,-3,-9,-6,-7,0,x,x
CN(c1ccc(NC(=O)Cc2c[nH]c3ccccc23)cc1)c1ccccn1,-2,-13,-9,-4,0,x,x
CSCCC(NC(=O)c1ccc(Cl)cc1Cl)C(=O)N1CCN(C(=O)c2ccccc2)CC1 (stereo not given),-1,-11,11*,-18,0,0,2
Cc1ccc(CNC(=O)c2nnc(CS(=O)(=O)c3ccccc3)o2)cc1,1,1,0,6,0,x,x
O=C(CNC(=O)c1ccc2ccccc2c1)NC1CCCCC1,-5,-5,0,-22,-1,x,x
N#CC1=C(N)Oc2cc(N)ccc2C1c1ccc(Cl)cc1 (stereo not given),-1,-49,-42,-5,1,x,x
CCN1CCN(c2nc(N)c([N+](=O)[O-])c(Nc3ccc(C)cc3)n2)CC1,0,8,13*,8,0,-6,5
NC(=Nc1cccc(F)c1)NC(=O)OCc1ccccc1,-1,3,0,-1,0,x,x
CCOC(=O)CSc1nnnn1-c1cc(OC)c(Cl)cc1OC,0,1,9.8*,3,0,-4,-2
O=C(Cc1cccs1)N1CCC(c2nc3c(nnn3Cc3ccccc3)c(=O)[nH]2)CC1,-4,12*,10*,-6,0,7,12*
O=C1CSc2ccc(C(=O)N3CCCC(C(=O)N4CCN(c5ccc(F)cc5)CC4)C3)cc2N1 (stereo not given),4,2,2,-12,0,x,x
Cc1c(Br)c(=O)oc2c(Br)c(O)c(O)cc12,-125,-373,-368,-470,-15,x,x
O=C(Nc1ncc2c(n1)-c1ccccc1OC2)c1cccc([N+](=O)[O-])c1,-18,-7,-3,-50,2,x,x
O=C(Nc1cccnc1)C12CC3CC(CC(C3)C1)C2,5,11*,2,6,0,-9,-3
CN(C(=O)c1cccnc1)c1nc(-c2ccccc2)cs1,-1,7,9.7*,8,0,-8,-6
O=C(Oc1ccc(/C=N/NC(=O)c2ccco2)cc1)c1ccccc1,-1,3,10*,7,0,2,8
O=C(NCc1ccccc1)C(C1CC1)n1c(=O)c(-c2cc3ccccc3[nH]2)nc2ccccc21 (stereo not given),-120,i,i,-344,-36,x,x
O=c1cc[nH]c2c1ccc1c(=O)cc[nH]c12,-108,i,-414,-272,-61,x,x
